Bioassay records as filed in PubChem BioAssay.
Sampled rows, rich in hits. Any-hit rate of the full collection: about 4.1%.
rCAG binder = binders of r(CAG) RNA repeats, primary screen, biochemical, fluorescence | inhibition, % at 3 µM | 370,000 compounds, 1.3% hits | r(CAG) RNA repeat, TO-PRO-1 dye displacement fluorescence;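 active = inhibition above the plate cutoff, the mean of all test compounds on that plate plus 3 SD, cut at about 35% in these data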;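 also: higher means more dye released from RNA so lower well fluorescence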
ABHD5 PLIN5 PPI = ABHD5-PLIN5 interaction inhibitors, primary screen, cell lysate, split luciferase complementation, luminescence; AID 602281, 2012; Perilipin-5 (Homo sapiens) + 1-acylglycerol-3-phosphate O-acyltransferase ABHD5 (Homo …; Split G. princeps luciferase complementation, 4 h; inhibition, % at 4 µM; 360,000 compounds, 0.78% hits;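 active = inhibition above the mean inhibition across every tested compound plus 3 SD, cut at about 22% in these data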
LEDGF integ inh = blockers of LEDGF/p75-dependent integrase strand transfer – biochemical, TR-FRET, high throughput, primary screen | HIV-1 integrase (with human LEDGF/p75) | TR-FRET IN-LEDGF/p75 DNA integration, Eu/Cy5 | inhibition, % at 3.7 µM | 370,000 compounds, 0.64% hits | AID 743269, 2014;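 active = inhibition above the screen-wide mean plus 3 SD, cut at about 13% in these data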;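 also: signal is the Cy5 over europium emission ratio at 671 and 618 nm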
PRMT1 FP inh = PRMT1 methyltransferase inhibitors, primary screen, biochemical, fluorescence polarization; 370,000 compounds, 1.3% hits; Protein arginine N-methyltransferase 1 (Homo sapiens), Q99873; AID 652257, 2013; recombinant PRMT1, activity-based probe fluorescence polarization; inhibition, % at 2.79 µM;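 active = inhibition above about 21% made by adding two undisclosed values, limit read from the data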
Target sequence (Q99873 whole entry, looked up): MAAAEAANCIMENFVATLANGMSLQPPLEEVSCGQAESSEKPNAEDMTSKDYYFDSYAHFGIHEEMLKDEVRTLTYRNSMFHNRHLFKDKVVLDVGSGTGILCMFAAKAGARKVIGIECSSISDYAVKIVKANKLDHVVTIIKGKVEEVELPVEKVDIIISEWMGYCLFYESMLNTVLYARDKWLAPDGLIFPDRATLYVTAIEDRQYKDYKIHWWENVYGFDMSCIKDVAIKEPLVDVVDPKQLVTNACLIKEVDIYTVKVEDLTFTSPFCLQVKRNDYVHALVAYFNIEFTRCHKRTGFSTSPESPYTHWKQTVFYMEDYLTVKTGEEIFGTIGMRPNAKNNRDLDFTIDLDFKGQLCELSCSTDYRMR
UHRF1 MBD2 ctr = UHRF1 methylated DNA binding inhibitors, primary screen, counter-screen for MBD2 inhibitor project, biochemical, TR-FRET, human UHRF1, single concentration | E3 ubiquitin-protein ligase UHRF1 (Homo sapiens), Q96T88 | UHRF1 binding to methylated oligo | inhibition, % at 4.4 µM | 370,000 compounds, 0.75% hits | AID 687016, 2013;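 also: UHRF1 SRA domain binding a hemimethylated CpG hairpin DNA probe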
MBD2 inh = inhibitors of MBD2 binding to methylated DNA, primary screen, biochemical, TR-FRET, DNA-binding domain, human; Methyl-CpG-binding domain protein 2 (Homo sapiens), Q9UBB5; MBD2 binding to methylated oligonucleotide; inhibition, % at 4.4 µM; 370,000 compounds, 0.31% hits; in the data active = inhibition above about 13%
UHRF1 ctr MBD2 = UHRF1 methylated DNA binding inhibitors, counter-screen for MBD2 inhibitor project, biochemical, TR-FRET, human UHRF1 | shares compounds with MBD2 inh | UHRF1 binding to methylated oligonucleotide | inhibition, % at 4.4 µM | 1,000 compounds, 25% hits | AID 720530, 2013;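 also: UHRF1 SRA domain binding a labeled hemimethylated CpG hairpin DNA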
MBD2 DBD conf = inhibitors of MBD2 binding to methylated DNA, confirmation, biochemical, TR-FRET, DNA-binding domain, human; shares compounds with MBD2 inh; TR-FRET MBD2-DBD binding to methylated oligonucleotide; inhibition, % at 4.4 µM; 1,000 compounds, 26% hits; in the data active = inhibition above about 14%
Large screens that a line does not name were inactive (follow-up assays come after a bar, where shown). Rule as the data show it, unless noted: active = inhibition above about 21%; inactive = the rest.

C=C(C)C(=O)Nc1cccc(C2=NOC3(C2)C[C@@H](C(N)=O)N(C(=O)c2cc([N+](=O)[O-])cc([N+](=O)[O-])c2C)C3)c1 (some centres undefined)	UHRF1 MBD2 ctr 34, MBD2 inh 18 | UHRF1 ctr MBD2 24 | MBD2 DBD conf inactive
CCN1CCN(C(=O)Nc2ccccc2OC)CC1	MBD2 inh 14 | UHRF1 ctr MBD2 inactive | MBD2 DBD conf inactive
O=C(O)c1ccc(NC(=O)c2ccccc2NC(=O)c2cccc(F)c2)cc1	none
CCOC(=O)SC1=N/C(=C\c2ccc(N(C)C)cc2)C(=O)S1	none
O=C(CCc1ccccc1)N[C@H]1[C@@H](OC(=O)c2ccc([N+](=O)[O-])cc2)CCC[C@]12C(=O)N(Cc1ccccc1)c1ccccc12	none (no result: ABHD5 PLIN5 PPI)
Fc1ccc(Cn2ccc3ccc(-c4ccc5ccn(Cc6ccc(F)cc6F)c5c4)cc32)c(F)c1	none (no result: ABHD5 PLIN5 PPI)
N#Cc1cccc(NC(=O)c2cc(C3CCCCN3C(=O)c3ccc4c(c3)CCO4)on2)c1 (centres undefined)	MBD2 inh 53 | UHRF1 ctr MBD2 inactive | MBD2 DBD conf inactive
CCOc1cc(N2CCOCC2)c(OCC)cc1NC(=O)COC(=O)c1cc(C)oc1C	MBD2 inh 15 | UHRF1 ctr MBD2 inactive | MBD2 DBD conf inactive
O=C(O)c1ccccc1C(=O)Nc1ccc(S(=O)(=O)Nc2nccs2)cc1	PRMT1 FP inh 24, MBD2 inh 19 | UHRF1 ctr MBD2 inactive | MBD2 DBD conf inactive
COC(=O)[C@]12C[C@H](CC(=O)N3CCOCC3)C(=O)N(CCC3=CCCCC3)C1=C[C@H](C1CCCC1)O[C@@H]2C	none (no result: ABHD5 PLIN5 PPI)
O=C(NC1CC1)C1CCN(S(=O)(=O)c2ccc(Cl)c([N+](=O)[O-])c2)CC1	MBD2 inh 35 | UHRF1 ctr MBD2 inactive | MBD2 DBD conf inactive
CNc1nc(Nc2ccc(C)c(Cl)c2)c2cnn(C)c2n1	none
Cc1ccc2cccc(OCC(=O)Nc3cccc(S(=O)(=O)N4CCCC4)c3)c2n1	MBD2 inh 17 | UHRF1 ctr MBD2 inactive | MBD2 DBD conf inactive
C=C(C)C(=O)Nc1cccc(C2=NOC3(C2)C[C@H](C(N)=O)N(C(=O)COc2ccc(Cl)cc2)C3)c1 (some centres undefined)	LEDGF integ inh 16, UHRF1 MBD2 ctr 69, MBD2 inh 51 | UHRF1 ctr MBD2 88 | MBD2 DBD conf 69
O=C(Nc1nc(-c2cccs2)c(-c2ccccc2)s1)c1ccco1	none
Nc1[nH]c2cc(C(F)(F)F)ccc2c1C(=O)N1CCN(CCc2ccccc2)CC1	none (no result: ABHD5 PLIN5 PPI)
COC(=O)C1CCN(C(=O)COC(=O)c2ccc(N3CCCC3=O)cc2)CC1	MBD2 inh 14 | UHRF1 ctr MBD2 inactive | MBD2 DBD conf inactive
CCCCn1c(N)c(N(CC(C)C)C(=O)C(C)SCc2nc3sc(C)c(C)c3c(=O)[nH]2)c(=O)[nH]c1=O (centres undefined)	MBD2 inh 20 | UHRF1 ctr MBD2 inactive | MBD2 DBD conf inactive
CCOC(=O)C1=C(C(=O)OCC)C2N(Cc3ccc(C#N)cc3)c3ccccc3[C@@]23C[C@@H](C(=O)OC)N(S(=O)(=O)c2ccccc2)C3=N1 (some centres undefined)	none (no result: ABHD5 PLIN5 PPI)
CC1=CC(C)(C)Nc2ccc(OC(=O)C(Cc3ccccc3)N3C(=O)c4ccccc4C3=O)cc21 (centres undefined)	none
O=C(Nc1ccc(N2CCN(Cc3ccccc3Cl)CC2)cc1)c1cccnc1	MBD2 inh 15 | UHRF1 ctr MBD2 inactive | MBD2 DBD conf inactive
